According to PubChem BioAssay (Tox21):
Inconclusive results are not listed. Activity calls are given as the source filed them. The call rests on the fitted dose curve; in most records, active means well fitted curve in the direction sought with a large enough effect in the repeat runs; inconclusive means weak or mixed curves; inactive means no such curve, though single readings can be large; an effect the other way counts as inactive or inconclusive.

Key:
[1] = Caspase-3/7 induction in CHO-K1 cells by small molecules, qHTS cell viability counter screen (AID 1346979); further: nearly all actives have a fitted effect of over 35% in size
Procedure, shortened: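 Wild-type CHO-K1 cells (1,500/well) treated with compound after 5 h plating; after 16 h at 37C, viability read as CellTiter-Fluor fluorescence following 1 h reagent incubation, in the same wells as the caspase read.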

[2] = Caspase-3/7 induction in CHO-K1 cells by small molecules, qHTS assay (AID 1346980); further: nearly all actives have a fitted effect of over 15% in size
Procedure, shortened: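 Luminescent Caspase-Glo 3/7 read (30min, room temperature) quantified apoptosis induction. Cells were wild-type CHO-K1, treated with compound for 17hr at 37 C and 5% CO2.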

[3] = Caspase-3/7 induction in HepG2 cells by small molecules, qHTS cell viability counter screen (AID 1346981); further: series mostly up to about 92 µM; nearly all actives have a fitted effect of over 30% in size
Procedure, shortened: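 HepG2, WT, 2,000 cells/well; 5 hr pre-incubation 37 C/5% CO2; compound pin-transferred from DMSO; 16 hr exposure; CellTiter-Fluor, 1 hr; fluorescence read.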

[4] = target: Nuclear receptor subfamily 1 group I member 2 (Homo sapiens) (UniProt O75469); assay: Human pregnane X receptor (PXR) small molecule agonists, qHTS assay (AID 1346982); further: nearly all actives have a fitted effect of over 35% in size; further: potency means the concentration at half of the fitted maximal effect
Nuclear receptor subfamily 1 group I member 2 (Homo sapiens), sequence (O75469 whole entry, looked up): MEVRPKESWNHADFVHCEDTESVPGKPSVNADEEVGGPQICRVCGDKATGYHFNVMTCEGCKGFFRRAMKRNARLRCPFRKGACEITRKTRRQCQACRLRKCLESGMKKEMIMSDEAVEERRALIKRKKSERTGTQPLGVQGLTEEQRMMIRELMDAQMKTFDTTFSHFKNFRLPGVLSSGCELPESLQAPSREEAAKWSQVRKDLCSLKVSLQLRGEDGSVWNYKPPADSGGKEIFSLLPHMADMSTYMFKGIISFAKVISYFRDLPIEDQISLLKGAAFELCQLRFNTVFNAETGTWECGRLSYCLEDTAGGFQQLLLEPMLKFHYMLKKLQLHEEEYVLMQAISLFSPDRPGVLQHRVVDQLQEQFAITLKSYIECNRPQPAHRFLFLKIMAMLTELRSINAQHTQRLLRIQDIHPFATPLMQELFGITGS
Procedure, shortened: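 Luciferase signal from ONE-Glo (30 min, room temperature) measured activation of hPXR-driven CYP3A4 reporter expression in PXR-Luc HepG2 cells treated with compounds for 24 hr at 37 C.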

[5] = target: Cytochrome P450 2D6 (Homo sapiens) (UniProt P10635); assay: Cytochrome P450 Family 2 Subfamily D Member 6 (CYP2D6) small molecule antagonists: luciferase reporter qHTS assay (AID 1671196); further: nearly all actives have a fitted effect of over 50% in size; further: potency means the concentration at half of the fitted maximal effect; on activity change, negative = inhibition: series mostly up to about 120 µM
Cytochrome P450 2D6 (Homo sapiens), sequence (P10635 whole entry, looked up): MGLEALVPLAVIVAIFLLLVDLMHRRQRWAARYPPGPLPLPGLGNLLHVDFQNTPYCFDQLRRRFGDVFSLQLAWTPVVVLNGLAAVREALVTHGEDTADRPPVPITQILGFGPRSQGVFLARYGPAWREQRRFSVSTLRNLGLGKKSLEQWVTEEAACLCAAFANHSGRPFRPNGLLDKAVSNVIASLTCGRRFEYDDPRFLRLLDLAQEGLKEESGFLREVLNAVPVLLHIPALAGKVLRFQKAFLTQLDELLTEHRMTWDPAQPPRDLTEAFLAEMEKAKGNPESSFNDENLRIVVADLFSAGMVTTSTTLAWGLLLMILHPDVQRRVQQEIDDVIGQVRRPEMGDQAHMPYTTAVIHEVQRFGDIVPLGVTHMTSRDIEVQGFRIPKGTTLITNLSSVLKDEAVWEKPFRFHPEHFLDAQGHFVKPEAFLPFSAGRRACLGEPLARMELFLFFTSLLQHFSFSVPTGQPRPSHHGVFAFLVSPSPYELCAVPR
Procedure, shortened: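 Read-out is luminescence from luciferin formed by CYP2D6 turnover of a proluciferin substrate, recorded as relative luminescence units. Reactions ran 1 h at room temperature after NADPH regeneration solution was added.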

[6] = target: Cytochrome P450 2C19 (Homo sapiens) (UniProt P33261); assay: Cytochrome P450 Family 2 Subfamily C Member 19 (CYP2C19) small molecule antagonists: luciferase reporter qHTS assay (AID 1671197); further: nearly all actives have a fitted effect of over 65% in size; further: potency means the concentration at half of the fitted maximal effect; on activity change, negative = inhibition: series mostly up to about 120 µM
Cytochrome P450 2C19 (Homo sapiens), sequence (P33261 whole entry, looked up): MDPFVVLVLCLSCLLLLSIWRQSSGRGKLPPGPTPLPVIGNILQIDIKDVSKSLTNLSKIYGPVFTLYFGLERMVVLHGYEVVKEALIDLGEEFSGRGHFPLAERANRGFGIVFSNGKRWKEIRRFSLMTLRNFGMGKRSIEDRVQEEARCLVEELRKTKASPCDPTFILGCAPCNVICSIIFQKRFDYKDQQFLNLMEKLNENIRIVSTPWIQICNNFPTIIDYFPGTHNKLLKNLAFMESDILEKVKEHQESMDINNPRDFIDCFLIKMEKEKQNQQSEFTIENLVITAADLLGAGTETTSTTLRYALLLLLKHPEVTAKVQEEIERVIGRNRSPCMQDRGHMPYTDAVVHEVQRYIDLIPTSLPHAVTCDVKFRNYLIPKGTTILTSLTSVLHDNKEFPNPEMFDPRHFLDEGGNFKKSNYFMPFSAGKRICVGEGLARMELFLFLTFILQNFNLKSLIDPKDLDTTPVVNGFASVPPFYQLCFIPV
Procedure, shortened: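 CYP2C19 P450-Glo, 1536-well qHTS. Cpd + enzyme/proluciferin substrate 10 min RT; + NADPH regen, 37C 1 h; stop with luciferin detection reagent, 20 min RT, luminescence (RLU). Pos ctrl ketoconazole.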

[7] = target: Cytochrome P450 2C9 (Homo sapiens) (UniProt P11712); assay: Cytochrome P450 Family 2 Subfamily C Member 9 (CYP2C9) small molecule antagonists: luciferase reporter qHTS assay (AID 1671198); further: nearly all actives have a fitted effect of over 50% in size; further: potency means the concentration at half of the fitted maximal effect; on activity change, negative = inhibition: series mostly up to about 120 µM
Cytochrome P450 2C9 (Homo sapiens), sequence (P11712 whole entry, looked up): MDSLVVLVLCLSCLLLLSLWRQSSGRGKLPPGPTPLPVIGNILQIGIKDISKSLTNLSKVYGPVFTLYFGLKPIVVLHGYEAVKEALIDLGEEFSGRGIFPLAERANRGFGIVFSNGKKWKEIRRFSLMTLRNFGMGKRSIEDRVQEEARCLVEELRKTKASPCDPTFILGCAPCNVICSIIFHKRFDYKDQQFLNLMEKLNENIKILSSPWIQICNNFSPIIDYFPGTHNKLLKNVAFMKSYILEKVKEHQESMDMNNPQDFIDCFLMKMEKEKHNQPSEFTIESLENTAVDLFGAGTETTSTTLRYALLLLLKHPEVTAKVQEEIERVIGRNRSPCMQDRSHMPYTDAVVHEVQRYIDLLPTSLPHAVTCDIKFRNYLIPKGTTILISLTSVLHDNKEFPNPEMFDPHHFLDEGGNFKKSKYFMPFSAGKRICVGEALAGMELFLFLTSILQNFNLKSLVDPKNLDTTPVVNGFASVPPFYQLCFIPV
Procedure, shortened: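 Enzyme-substrate mix preincubated with compound 10 min at room temperature; reaction started with NADPH regeneration solution, 1 h 37C. Luminescent luciferin product read after 20 min detection reagent.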
On the % scale 0 is the no-effect control and ±100 the full control effect.

CC1(CO)CN(c2ccccc2)NC1=O (stereo not given)
active: Potency [4] 61.1 µM | Potency [5] 28.3 µM | Potency [6] 20 µM | Potency [7] 25.2 µM
inactive: Potency [1] | outcome [2] | Potency [3]

C=COCCOCCOCCOC=C
active: Potency [6] 79.6 µM
inactive: Potency [1] | outcome [2] | Potency [3] | Potency [4] | Potency [5] | Potency [7]

CCCC(=O)C(C)=O
inactive: Potency [1] | outcome [2] | Potency [3] | Potency [4] | Potency [5]

CC1=CCC(C(C)C)=CC1
inactive: Potency [1] | outcome [2] | Potency [3] | Potency [4] | Potency [5] | Potency [6]

C=C(C)C(=O)OCCOP(=O)(O)OCCOC(=O)C(=C)C
inactive: Potency [1] | outcome [2] | Potency [3] | Potency [4] | Potency [5] | Potency [6] | Potency [7]

C=CC(OCC)OCC
inactive: Potency [1] | outcome [2] | Potency [3] | Potency [4] | Potency [5] | Potency [6]

CCn1ccc(NS(=O)(=O)c2ccc(N)cc2)nc1=O
inactive: Potency [1] | outcome [2] | Potency [3] | Potency [4] | Potency [5] | Potency [6]

CN=C(NC#N)Nc1ccc(C2=NNC(=O)CC2C)cc1 (stereo not given)
inactive: Potency [1] | outcome [2] | Potency [3] | Potency [4] | Potency [5] | Potency [6] | Potency [7]

CCCCCCOC(=O)CC
inactive: Potency [1] | outcome [2] | Potency [3] | Potency [4] | Potency [5] | Potency [6] | Potency [7]

Cc1nc2n(c(=O)c1CCN1CCC(c3noc4cc(F)ccc34)CC1)CCC[C@H]2O
active: Potency [5] 6.01 µM
inactive: activity change, negative = cytotoxicity [1] 8.49% [at 19 µM] | caspase-3/7 activation [2] 0.349% [at 19 µM] | activity change, negative = cytotoxicity [3] 0.92% [at 19 µM] | activation [4] 13.9% [at 19 µM] | activity change, negative = inhibition [6] 18.1% [at 23.6 µM] | activity change, negative = inhibition [7] 0.924% [at 23.6 µM]

CCCCC(CC)COCCO (stereo not given)
inactive: Potency [1] | outcome [2] | Potency [3] | Potency [4] | Potency [5] | Potency [6]

On1nnc2ccccc21
inactive: Potency [1] | outcome [2] | Potency [3] | Potency [4] | Potency [6] | Potency [7]
active: Potency [5] 35.6 µM

CC(C)C(=O)OCCc1ccccc1
inactive: Potency [1] | outcome [2] | Potency [3] | Potency [4] | Potency [5] | Potency [6]

CCCCNC1CC(C)(C)NC(C)(C)C1
inactive: Potency [1] | outcome [2] | Potency [3] | Potency [4] | Potency [6] | Potency [7]
active: Potency [5] 28.3 µM

O=C(OCc1ccccc1)C(=O)OCc1ccccc1
inactive: Potency [1] | outcome [2] | Potency [3] | Potency [4] | Potency [5] | Potency [6]

CC(=O)/C=C/C1C(C)=CCC(C)C1(C)C (stereo not given)
inactive: Potency [1] | outcome [2] | Potency [3] | Potency [5]
active: Potency [4] 19.3 µM | Potency [6] 10 µM

CC(C)C[C@H](NC(=O)CNC(=O)[C@H](Cc1ccc(O)cc1)NC(=O)[C@H](CO)NC(=O)[C@H](Cc1c[nH]c2ccccc12)NC(=O)[C@H](Cc1cnc[nH]1)NC(=O)[C@@H]1CCC(=O)N1)C(=O)N[C@@H](CCCN=C(N)N)C(=O)N1CCC[C@H]1C(=O)NCC(N)=O (stereo in doubt)
inactive: Potency [1] | outcome [2] | Potency [3] | Potency [4] | Potency [5] | Potency [6] | Potency [7]

COc1ccc2nc(SCc3ncc(C)c(OC)c3C)[nH]c2c1
inactive: Potency [1] | outcome [2] | Potency [3]
active: Potency [4] 23.7 µM | Potency [5] 27.5 µM | Potency [6] 2.19 µM | Potency [7] 13.8 µM

CC(C(=O)O)c1ccc2c(c1)CC(=O)c1ccccc1S2 (stereo not given)
inactive: Potency [1] | outcome [2] | Potency [3] | Potency [4] | Potency [5] | Potency [6]

O=C(O)CCSSCCC(=O)O
inactive: Potency [1] | outcome [2] | Potency [3] | Potency [4] | Potency [5] | Potency [6] | Potency [7]

CC/C=C\CC1=C(C)CCC1=O
inactive: Potency [1] | outcome [2] | Potency [3] | Potency [5] | Potency [7]
active: Potency [4] 34.4 µM | Potency [6] 63.3 µM

BrCCCCCBr
inactive: Potency [1] | outcome [2] | Potency [3] | Potency [4] | Potency [5] | Potency [6]

ClCCCl
inactive: Potency [1] | outcome [2] | Potency [3] | Potency [4] | Potency [5] | Potency [7]

CC(C)c1ccc2cc(C(C)C)ccc2c1
inactive: Potency [1] | outcome [2] | Potency [3] | Potency [5] | Potency [7]
active: Potency [4] 61.1 µM

C=C(C)C(=O)OCCN(CC)CC
inactive: Potency [1] | outcome [2] | Potency [3] | Potency [4] | Potency [5] | Potency [6] | Potency [7]

CCC(C)NC(N)=O (stereo not given)
inactive: Potency [1] | outcome [2] | Potency [3] | Potency [4] | Potency [6] | Potency [7]

CCC(CC)CO
inactive: Potency [1] | outcome [2] | Potency [3] | Potency [4] | Potency [5] | Potency [7]

C=CCCCCCCCCCCCC
inactive: Potency [1] | outcome [2] | Potency [3] | Potency [4] | Potency [5] | Potency [6] | Potency [7]

CC(C)OC(=O)CCCCC(=O)OC(C)C
inactive: Potency [1] | outcome [2] | Potency [3] | Potency [4] | Potency [6]

C=C1CC/C=C(\C)CC[C@@H]2[C@@H]1CC2(C)C
inactive: Potency [1] | outcome [2] | Potency [3] | Potency [4] | Potency [5] | Potency [6] | Potency [7]

O=Cc1ccc(Cl)c(Cl)c1
inactive: Potency [1] | outcome [2] | Potency [3] | Potency [4] | Potency [5] | Potency [6] | Potency [7]

Cc1cc(C(C)(C)C)c(O)c(C)c1CC1=NCCN1
inactive: Potency [1] | outcome [2] | Potency [3] | Potency [4] | Potency [6] | Potency [7]
active: Potency [5] 1.55 µM

CCOCCOCCOCC
inactive: Potency [1] | outcome [2] | Potency [3] | Potency [4] | Potency [6] | Potency [7]

N#Cc1ccc(C(=O)O)cc1
inactive: Potency [1] | outcome [2] | Potency [3] | Potency [4] | Potency [7]
active: Potency [5] 28.3 µM

CCOC(=O)/C=C/c1ccccc1
inactive: Potency [1] | outcome [2] | Potency [3] | Potency [4]
active: Potency [6] 71 µM

CCCCCCCCCCl
inactive: Potency [1] | outcome [2] | Potency [3] | Potency [4] | Potency [7]
active: Potency [5] 40.3 µM

COCCOCCOCCOCCOCCO
inactive: Potency [1] | outcome [2] | Potency [3] | Potency [4] | Potency [5] | Potency [6] | Potency [7]

CCOC(=O)CC(=O)c1ccccc1
active: Potency [4] 68.6 µM | Potency [6] 39.9 µM | Potency [7] 35.6 µM
inactive: Potency [1] | outcome [2] | Potency [3]

CCOCCOC(=O)/C=C/c1ccc(OC)cc1
active: Potency [6] 34.7 µM | Potency [7] 13.8 µM
inactive: Potency [1] | outcome [2] | Potency [3] | Potency [4] | Potency [5]

C=C(C)C(=O)OCCNC(C)(C)C
active: Potency [6] 70.9 µM
inactive: Potency [1] | outcome [2] | Potency [3] | Potency [4] | Potency [5] | Potency [7]

CC(C)(C)OC(=O)c1ccc(O)cc1
inactive: Potency [1] | outcome [2] | Potency [3]
active: Potency [4] 27.3 µM | Potency [6] 63.3 µM

COC(=O)CCCCCCCC(=O)OC
inactive: Potency [1] | outcome [2] | Potency [3] | Potency [4] | Potency [6] | Potency [7]

O=S(=O)(O)c1ccc2cc(O)c(S(=O)(=O)O)cc2c1
inactive: Potency [1] | outcome [2] | Potency [3] | Potency [4] | Potency [7]

c1ccc2nccnc2c1
inactive: Potency [1] | outcome [2] | Potency [3] | Potency [4] | Potency [5] | Potency [7]

C=C(C)C1CCC(C)(O)CC1 (stereo not given)
inactive: Potency [1] | outcome [2] | Potency [3] | Potency [4] | Potency [5] | Potency [7]

CC(C)CC(C)CC(C)CC(C)COC(=O)c1ccccc1C(=O)OCC(C)CC(C)CC(C)CC(C)C (stereo not given)
active: Potency [7] 58.7 µM
inactive: Potency [1] | outcome [2] | Potency [3] | Potency [4]

O=C(OCC1(COC(=O)c2cccnc2)CCCC(COC(=O)c2cccnc2)(COC(=O)c2cccnc2)C1O)c1cccnc1
active: Potency [7] 12.3 µM
inactive: Potency [1] | outcome [2] | Potency [3] | Potency [4]

OC[C@H](Cc1cccc(O)c1)[C@H](CO)Cc1cccc(O)c1
inactive: Potency [1] | outcome [2] | Potency [3] | Potency [4]
active: Potency [6] 32.5 µM | Potency [7] 23 µM

COC(=O)CCc1ccc(OCC(O)CNC(C)C)cc1 (stereo not given)
inactive: Potency [1] | outcome [2] | Potency [3] | Potency [4] | Potency [6] | Potency [7]

CCCCCCN
inactive: Potency [1] | outcome [2] | Potency [3] | Potency [4] | Potency [7]

C=C(C)C(=O)OCc1ccccc1
inactive: Potency [1] | outcome [2] | Potency [3] | Potency [4] | Potency [5] | Potency [7]

COc1ccc(Br)c(C)c1
active: Potency [6] 36 µM
inactive: Potency [1] | outcome [2] | Potency [3] | Potency [4] | Potency [5] | Potency [7]

CC(C)C(=O)OCc1cccc(OC(=O)[C@@H]2N3C(=O)[C@@H](NC(=O)Cc4ccccc4)[C@H]3SC2(C)C)c1
inactive: Potency [1] | outcome [2] | Potency [3] | Potency [4] | Potency [5] | Potency [6]
active: Potency [7] 12.3 µM

CCO[Si](CCCS)(OCC)OCC
inactive: Potency [1] | outcome [2] | Potency [3] | Potency [4]
active: Potency [6] 35.6 µM

CC(=O)c1ccc2c(c1)Cc1ccccc1-2
active: Potency [4] 54.5 µM | Potency [7] 12.6 µM
inactive: Potency [1] | outcome [2] | Potency [3] | Potency [5]

CC(C)(C)c1nnc(NS(=O)(=O)c2ccc(N)cc2)s1
inactive: Potency [1] | outcome [2] | Potency [3] | Potency [4] | Potency [6]

O=C(O)C(=O)Cc1ccccc1
inactive: Potency [1] | outcome [2] | Potency [3] | Potency [4] | Potency [5] | Potency [7]

O=S(=O)(O)CCN1CCN(CCO)CC1
inactive: Potency [1] | outcome [2] | Potency [3] | Potency [4] | Potency [6] | Potency [7]

Cc1cccc2nccnc12
inactive: Potency [1] | outcome [2] | Potency [3] | Potency [4] | Potency [6]
